Several values for one entry are separate records, joined by “and”; a condition that tells them apart may be missing. Equal values may be shown once. Records with an inconclusive call do not appear. Where a call stands in place of a potency, no number is given. A structure can be active in one record and inactive in another. Activity calls are given as the source filed them. Unless noted, calls follow the shape of the dose curve; as a rule, active = well fitted curve in the direction sought with a large enough effect in the repeat runs; inconclusive = weak or mixed curves; inactive = no such curve, though single readings can be large; an effect the other way counts as inactive or inconclusive.
Key:
[1] = qHTS assay to identify small molecule agonists of the estrogen receptor alpha (ER-alpha) signaling pathway in the presence of an antagonist - cell viability counter screen (AID 1259386);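 also: cells exposed to compounds for 22 h at 37 °C before the viability read; nearly all actives have a fitted effect of over 30% in size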; also: potency is read from the fitted curve at half-maximal effect
How it was run: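 Using estrogen-depleted VM7Luc4E2 cells, the 15-concentration compound series was applied together with 10.0nM ICI-182,780 and incubated 22hr at 37C/5% CO2. Cell viability was then scored by CellTiter-Fluor.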

[2] = biological target: Progesterone receptor (Homo sapiens) (UniProt P06401); assay: qHTS assay to identify small molecule agonists of the progesterone receptor (PR) signaling pathway (AID 1346784; calls by dose curve; also: nearly all actives have a fitted effect of over 30% in size)
Progesterone receptor (Homo sapiens), sequence (P06401 whole entry, looked up): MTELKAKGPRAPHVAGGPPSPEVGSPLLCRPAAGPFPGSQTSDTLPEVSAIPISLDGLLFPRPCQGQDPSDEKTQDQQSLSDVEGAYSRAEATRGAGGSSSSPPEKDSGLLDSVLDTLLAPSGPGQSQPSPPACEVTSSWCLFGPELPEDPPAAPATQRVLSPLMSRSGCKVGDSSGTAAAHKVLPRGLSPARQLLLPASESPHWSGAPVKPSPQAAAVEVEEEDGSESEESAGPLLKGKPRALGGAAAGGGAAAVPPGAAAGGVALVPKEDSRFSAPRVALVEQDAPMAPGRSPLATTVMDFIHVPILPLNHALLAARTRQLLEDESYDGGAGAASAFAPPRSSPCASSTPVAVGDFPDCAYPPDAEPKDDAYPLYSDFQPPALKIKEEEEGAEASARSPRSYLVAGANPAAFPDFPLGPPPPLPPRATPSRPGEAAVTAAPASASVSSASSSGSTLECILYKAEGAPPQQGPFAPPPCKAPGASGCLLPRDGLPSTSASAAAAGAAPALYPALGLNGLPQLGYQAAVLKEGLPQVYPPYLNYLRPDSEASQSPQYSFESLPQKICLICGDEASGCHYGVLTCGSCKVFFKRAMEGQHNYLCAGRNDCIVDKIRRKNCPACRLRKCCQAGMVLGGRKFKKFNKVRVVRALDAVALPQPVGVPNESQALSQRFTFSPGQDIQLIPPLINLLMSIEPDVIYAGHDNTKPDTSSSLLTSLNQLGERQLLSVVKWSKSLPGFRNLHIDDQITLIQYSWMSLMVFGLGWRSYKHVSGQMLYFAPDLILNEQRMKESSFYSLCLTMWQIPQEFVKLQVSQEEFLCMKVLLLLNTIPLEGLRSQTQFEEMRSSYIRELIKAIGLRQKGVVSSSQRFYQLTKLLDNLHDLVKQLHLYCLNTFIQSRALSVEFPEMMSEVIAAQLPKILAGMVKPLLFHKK
How it was run: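 Seed PR-UAS-bla HEK 293T cells (2% charcoal-stripped FBS), incubate 6 hr at 37C; add compounds in DMSO, 16 hr at 37C; add LiveBLAzer B/G substrate, 2 hr RT; read fluorescence intensity.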

[3] = biological target: Progesterone receptor (Homo sapiens) (UniProt P06401); assay: qHTS assay to identify small molecule antagonists of the progesterone receptor (PR) signaling pathway (AID 1346795; active = well fitted inhibition curve with a large enough effect in the signal ratio in the repeat runs, not every such curve was filed as active; the % refers to the signal ratio; also: potency is read from the fitted curve at half-maximal effect)
How it was run: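 Screening used a GripTite HEK293T line with PR-responsive UAS-beta-lactamase. Cells were challenged with compound in the presence of 1 nM R5020 final for 16 hr at 37C; B/G FRET substrate, 2 hr room temperature, fluorescence.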

[4] = qHTS assay to identify small molecule agonists of the progesterone receptor (PR) signaling pathway - cell viability counter screen (AID 1346799; calls by dose curve; also: nearly all actives have a fitted effect of over 45% in size; also: potency is read from the fitted curve at half-maximal effect)
How it was run: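 Using the same plates as the PR reporter screen, HEK293T PR-UAS-bla cells received compounds for 16 hr at 37C and were then lysed with CellTiter-Glo; luminescence was read 30 min later at room temperature.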

[5] = qHTS assay to identify small molecule antagonists of the TGF-beta/Smad signaling pathway - cell viability counter screen (AID 1346824); also: nearly all actives have a fitted effect of over 50% in size; also: potency is read from the fitted curve at half-maximal effect
How it was run: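 SBE-bla HEK 293T cells were plated overnight at 37 C, then given compounds in DMSO plus TGF-beta1 (added as 0.25 ng/mL solution) for 5 hr. After the bla read, CellTiter-Glo was added to the same wells and luminescence read after 30 min at room temperature.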

[6] = qHTS assay to identify small molecule agonists of the TGF-beta/Smad signaling pathway - cell viability counter screen (AID 1346829); also: nearly all actives have a fitted effect of over 45% in size; also: potency is read from the fitted curve at half-maximal effect
How it was run: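 Luminescence from CellTiter-Glo, read after a 30 min room-temperature incubation, gives cell viability of SBE-bla HEK 293T cells treated 5 hr with compounds at 37 C.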

[7] = qHTS assay to identify small molecule agonists of the TGF-beta/Smad signaling pathway (AID 1346859; active = well fitted activation curve with a large enough effect in the signal ratio in the repeat runs, not every such curve was filed as active; the % refers to the signal ratio; also: series mostly up to about 77 µM)
How it was run: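 Beta-lactamase reporter activity downstream of Smad binding elements was measured in stably transfected HEK 293T cells; compounds were incubated for 5 hr, substrate for 2 hr at room temperature.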

[8] = biological target: Thyrotropin-releasing hormone receptor (Homo sapiens) (UniProt P34981); assay: qHTS assay to identify small molecule antagonists of the thyrotropin-releasing hormone receptor (TRHR) signaling pathway (AID 1346877; active = well fitted inhibition curve with a large enough effect in the repeat runs, not every such curve was filed as active; also: potency is read from the fitted curve at half-maximal effect)
Thyrotropin-releasing hormone receptor (Homo sapiens), sequence (P34981 whole entry, looked up): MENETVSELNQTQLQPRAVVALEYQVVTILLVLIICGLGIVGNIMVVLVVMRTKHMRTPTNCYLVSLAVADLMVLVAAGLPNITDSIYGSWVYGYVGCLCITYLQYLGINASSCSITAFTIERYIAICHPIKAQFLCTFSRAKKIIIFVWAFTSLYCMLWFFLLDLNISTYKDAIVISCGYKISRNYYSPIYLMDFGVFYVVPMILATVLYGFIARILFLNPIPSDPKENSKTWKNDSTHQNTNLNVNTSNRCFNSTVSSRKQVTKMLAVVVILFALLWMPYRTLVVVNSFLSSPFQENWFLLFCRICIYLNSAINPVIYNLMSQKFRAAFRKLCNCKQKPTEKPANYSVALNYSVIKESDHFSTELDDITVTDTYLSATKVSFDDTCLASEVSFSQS
How it was run: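 Calcium signal in dye-loaded TRHR/HEK293 cells; compounds added 5 min before TRH (1 nM final); fluorescence monitored 3 min at 1 s steps.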

[9] = biological target: Thyrotropin-releasing hormone receptor (Homo sapiens) (UniProt P34981); assay: qHTS assay to identify small molecule agonists of the thyrotropin-releasing hormone receptor (TRHR) signaling pathway (AID 1346891; calls by dose curve;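 also: HEK293 cells expressing TRHR with calcium dye readout; series mostly up to about 58 µM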)
How it was run: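 Overnight-plated (18 h, 37 °C, 5% CO2) TRHR-Hek293 cells; 2 h calcium dye at 37 °C; compound in DMSO; 3-min kinetic fluorescence read.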

[10] = qHTS assay to identify small molecule antagonists of the progesterone receptor (PR) signaling pathway - cell viability counter screen (AID 1346798); also: nearly all actives have a fitted effect of over 50% in size; also: potency is read from the fitted curve at half-maximal effect
How it was run: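 Measures cytotoxicity in parallel with the PR antagonist reporter read: HEK293T PR-UAS-bla cells get compound and R5020 for 16 hr, and remaining viable cells are quantified by CellTiter-Glo luminescence.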

SMILES | Potency [1] | Potency [2] | Potency [3] | Potency [4] | Potency [5] | Potency [6] | outcome [7] | Potency [8] | Potency [9] | Potency [10]
CC1CN1 (stereo not given) | inactive | inactive | inactive | inactive | inactive | inactive | inactive | – | – | –
CCn1cc[n+](C)c1 (tested in a mixture with another compound) | inactive | inactive | inactive | inactive | inactive | – | inactive | – | – | –
CN1C2CCC(C)(C)C1CC(OC(=O)C(O)(c1cccs1)c1cccs1)C2 (stereo not given) | inactive | inactive | inactive | – | inactive | – | inactive | inactive | inactive | –
CN(C)C(=S)SSC(=S)N(C)C | 30.2 µM (active) and 30.6 µM (active) | – | 0.135 µM (active) | 344 nM (active) and 298 nM (active) | 19.2 µM (active) and 43.6 µM (active) and 26.8 µM (active) | 34.2 µM (active) and inactive | inactive | – | – | 170 nM (active) and 386 nM (active) and 266 nM (active)
CCc1cccc(C)c1N(C(=O)CCl)[C@@H](C)COC | inactive | inactive | – | inactive | inactive | inactive | inactive | inactive | inactive | inactive
CC(=O)[O-].CC(=O)[O-].[Co+2] | inactive | inactive | – | – | inactive | inactive | inactive | – | – | –
C1=CCC=C1 | inactive | – | inactive | inactive | inactive | inactive | inactive | – | – | inactive
[C-]1=CC=CC1.[Cl][Zr+2][Cl].c1cc[cH-]c1 | inactive | – | inactive | inactive | inactive | inactive | inactive | – | – | inactive
CCCC[N+]1(C)CCCC1 (tested in a mixture with another compound) | inactive | – | inactive | inactive | inactive | inactive | inactive | – | – | inactive
ClSC(Cl)(Cl)Cl | inactive | inactive | – | inactive | inactive | inactive | inactive | inactive | – | inactive
CCC[CH2][Sn]([CH2]CCC)([CH2]CCC)[CH2]CCC | 17.2 µM (active) | – | 24.3 µM (active) | – | 38.9 µM (active) | 38.9 µM (active) | – | inactive | inactive | 43.3 µM (active)
C=CCOC(=O)c1ccccc1N | inactive | inactive | – | inactive | inactive | inactive | inactive | – | – | inactive
O=C(O)CCCCCCNC1c2ccccc2CCc2ccccc21 | inactive | – | inactive | inactive | inactive | – | inactive | – | – | inactive
CC(=O)O.CC(=O)O.CC(=O)O.CC(=O)O.CC(=O)O.CC(=O)O.CC(=O)O.O.O.[Cr].[Cr].[Cr] | inactive | – | inactive | inactive | – | inactive | inactive | – | – | inactive
Cc1cnc2c(C(=O)O)c(Cl)ccc2c1 | inactive | – | inactive | inactive | inactive | – | inactive | inactive | inactive | inactive
Cc1c([N+](=O)[O-])cc2c(c1[N+](=O)[O-])C(C)(C)CC2(C)C | inactive | inactive | – | inactive | – | inactive | inactive | inactive | inactive | inactive
Cc1cccc(Cc2cnc[nH]2)c1C | inactive | inactive | – | inactive | inactive | – | inactive | – | – | –
CCOC(=O)Cc1ccccc1 | inactive | – | inactive | inactive | inactive | inactive | inactive | inactive | inactive | inactive
CN | inactive | inactive | – | inactive | inactive | inactive | inactive | inactive | inactive | inactive
C[C@]12Cc3cn[nH]c3C[C@@H]1CC[C@@H]1[C@@H]2CC[C@@]2(C)[C@H]1CC[C@]2(C)O | inactive | – | 0.119 µM (active) | 18.8 µM (active) | inactive | inactive | inactive | inactive | – | 18.8 µM (active)
CN(C)CCc1c[nH]c2ccccc12 | inactive | inactive | – | – | inactive | inactive | inactive | inactive | inactive | –
BrCC(Br)(Br)Br | inactive | inactive | – | inactive | inactive | inactive | inactive | 15.7 µM (active) | inactive | –
Cc1c([N+](=O)[O-])c(C)c([N+](=O)[O-])c(C(C)(C)C)c1[N+](=O)[O-] | inactive | inactive | – | – | inactive | inactive | inactive | inactive | inactive | –
O.O.O.O=C([O-])[C@H]([O-])[C@@H]([O-])C(=O)[O-].O=C([O-])[C@H]([O-])[C@@H]([O-])C(=O)[O-].[K+].[K+].[Sb+3].[Sb+3] | 54.8 µM (active) | inactive | – | – | inactive | inactive | inactive | inactive | inactive | –
Brc1ccc(Oc2ccc(Br)cc2Br)c(Br)c1 | inactive | inactive | – | – | inactive | inactive | inactive | inactive | – | inactive
CC1(C)[C@H](/C=C2\CCSC2=O)[C@@H]1C(=O)OCc1coc(Cc2ccccc2)c1 | inactive | inactive | – | – | inactive | inactive | inactive | inactive | inactive | –
Clc1ccc(C2(Cn3cncn3)OCCO2)c(Cl)c1 | inactive | inactive | – | – | inactive | inactive | inactive | inactive | inactive | –
CCN(CC)C(=O)N[C@@H]1C=C2c3cccc4[nH]cc(c34)C[C@@H]2N(C)C1 | inactive | – | inactive | inactive | inactive | inactive | inactive | inactive | inactive | inactive
CCCCC(CC)COC(=O)OOC(C)(C)C (stereo not given) | inactive | – | inactive | inactive | inactive | inactive | inactive | inactive | – | inactive

Source: PubChem BioAssay (Tox21)
